Our source for the Potency and outcome values is PubChem BioAssay (Tox21).

A number with no mark means an inactive call. Inconclusive results are not listed. Activity calls are given as the source filed them. Unless noted, calls follow the shape of the dose curve; as a rule, active = well fitted curve in the direction sought with a large enough effect in the repeat runs; inconclusive = weak or mixed curves; inactive = no such curve, though single readings can be large; an effect the other way counts as inactive or inconclusive.

Test [1] in a line: qHTS assay to identify small molecule antagonists of the sonic hedgehog signaling (Shh) pathway (AID 1259369; calls by dose curve; also: nearly all actives have a fitted effect of over 45% in size; also: potency is read from the fitted curve at half-maximal effect). Put shortly:
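Inhibition of Shh signalling is measured as reduced Gli1-response-element firefly luciferase output in an NIH/3T3-derived stable reporter clone stimulated with conditioned medium for 24hr.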
On the technique in general: Quantitative high-throughput screening tests each substance at several concentrations.

Test [2] is described as follows: qHTS assay to identify small molecule agonists of the androgen receptor (AR) signaling pathway in the presence of an antagonist - cell viability counter screen (AID 1259379).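 Also: MDA-kb2 human breast cancer cells carrying an MMTV luciferase reporter; series mostly up to about 92 µM; nearly all actives have a fitted effect of over 25% in size.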 Put shortly: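 Fluorescence from CellTiter-Fluor, added after 15 hr and read 1 hr later, gave cell viability. Cells were MDA-kb2 exposed to compounds (15 concentrations) in the presence of 3.0uM nilutamide at 37C, 0% CO2.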

Test [3] in a line: qHTS assay to identify small molecule agonists of the estrogen receptor beta (ER-beta) signaling pathway - cell viability counter screen (AID 1259380). Also: nearly all actives have a fitted effect of over 30% in size. Also: potency is read from the fitted curve at half-maximal effect. Put shortly: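 Same-well viability counter screen. Cells: ER-beta-UAS-bla HEK293T, plated 6 hr before compound, in 2% charcoal-stripped FBS. Compound exposure 16 hr, 37C; viability by CellTiter-Glo luminescence after 30 min at room temperature.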

The target in test [4] is Estrogen receptor (Homo sapiens) (UniProt P03372). Nature of the test: qHTS assay to identify small molecule agonists of the estrogen receptor alpha (ER-alpha) signaling pathway in the presence of an antagonist (AID 1259383; calls by dose curve; also: top concentration of the series differs between compounds; nearly all actives have a fitted effect of over 15% in size). The procedure, abridged: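 Cells are hormone-deprived for 5 days (charcoal-stripped FBS, no phenol red), plated for 24hr, spiked with 10.0nM ICI-182,780, then dosed at 15 concentrations. After 22hr at 37C, ONE-Glo luminescence reports ERE-luciferase activity.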
Estrogen receptor (Homo sapiens), sequence (P03372 whole entry, looked up): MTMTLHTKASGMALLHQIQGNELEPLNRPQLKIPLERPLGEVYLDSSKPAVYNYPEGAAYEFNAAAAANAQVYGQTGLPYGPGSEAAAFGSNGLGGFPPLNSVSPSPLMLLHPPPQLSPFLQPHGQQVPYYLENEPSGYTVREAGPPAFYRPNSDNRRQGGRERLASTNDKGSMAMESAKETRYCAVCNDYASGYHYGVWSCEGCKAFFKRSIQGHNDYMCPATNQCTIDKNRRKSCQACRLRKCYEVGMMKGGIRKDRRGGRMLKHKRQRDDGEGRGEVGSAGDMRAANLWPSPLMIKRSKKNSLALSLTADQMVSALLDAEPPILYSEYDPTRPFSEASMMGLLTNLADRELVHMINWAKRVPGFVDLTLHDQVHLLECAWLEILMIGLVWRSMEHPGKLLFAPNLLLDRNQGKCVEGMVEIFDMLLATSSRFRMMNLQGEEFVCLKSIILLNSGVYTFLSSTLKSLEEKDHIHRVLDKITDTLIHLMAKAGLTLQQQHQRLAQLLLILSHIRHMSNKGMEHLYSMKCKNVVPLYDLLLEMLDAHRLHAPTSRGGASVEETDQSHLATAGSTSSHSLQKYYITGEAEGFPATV

Test [5] can be described thus: qHTS assay to identify small molecule agonists or antagonists of the thyroid stimulating hormone receptor (TSHR) signaling pathway - wild type cell line counter screen (AID 1259384; calls by dose curve). Put shortly: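 Wild-type HEK293 cells were plated 18 h at 37 C/5% CO2, pin-dosed with compound plus Ro20-1724 medium, held 30 min at room temperature, then given cAMP-d2 and anti-cAMP-cryptate; fluorescence was read after 1 h. Fifteen concentrations, triplicate.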

Test [6] can be described thus: qHTS assay to identify small molecule agonists of the estrogen receptor alpha (ER-alpha) signaling pathway in the presence of an antagonist - cell viability counter screen (AID 1259386).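 Also: cells exposed to compounds for 22 h at 37 °C before the viability read; nearly all actives have a fitted effect of over 30% in size.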 Also: potency is read from the fitted curve at half-maximal effect. Put shortly: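 Cells are starved of estrogens for 5 days in charcoal-stripped serum, seeded for 24hr and co-treated with ICI-182,780 (10.0nM final) and test compounds. After 22hr at 37C, viability is read as CellTiter-Fluor fluorescence.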

Test [7] addresses Progesterone receptor (Homo sapiens) (UniProt P06401). Kind of test: qHTS assay to identify small molecule agonists of the progesterone receptor (PR) signaling pathway (AID 1346784; calls by dose curve; also: nearly all actives have a fitted effect of over 30% in size). The procedure, abridged:
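Compounds were tested for PR agonism in HEK 293T cells bearing a beta-lactamase gene under UAS control. Treatment lasted 16 hr at 37C; signal came from fluorescence of a FRET substrate.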

A short description of test [8]: qHTS assay to identify small molecule antagonists of the progesterone receptor (PR) signaling pathway - cell viability counter screen (AID 1346798). Also: series mostly up to about 92 µM; nearly all actives have a fitted effect of over 50% in size. The procedure, abridged:
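Following a 4 hr attachment, PR-UAS-bla HEK293T cells in charcoal-stripped FBS medium were exposed to compounds with R5020 for 16 hr; CellTiter-Glo was added and luminescence read after 30 min at room temperature.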

A short description of test [9]: qHTS assay to identify small molecule agonists of the progesterone receptor (PR) signaling pathway - cell viability counter screen (AID 1346799; calls by dose curve; also: nearly all actives have a fitted effect of over 45% in size; also: potency is read from the fitted curve at half-maximal effect). The procedure, abridged:
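Here, 3,000 PR-UAS-bla HEK293T cells per well were treated with compounds for 16 hr after a 6 hr preincubation at 37C and 5% CO2; cell viability is the CellTiter-Glo luminescence signal.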

Test [10] can be described thus: qHTS assay to identify small molecule antagonists of the TGF-beta/Smad signaling pathway - cell viability counter screen (AID 1346824). Also: nearly all actives have a fitted effect of over 50% in size. Put shortly: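 SBE-bla HEK 293T cells were plated overnight at 37 C, then given compounds in DMSO plus TGF-beta1 (added as 0.25 ng/mL solution) for 5 hr. After the bla read, CellTiter-Glo was added to the same wells and luminescence read after 30 min at room temperature.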

The nature of test [11]: qHTS assay to identify small molecule agonists of the TGF-beta/Smad signaling pathway - cell viability counter screen (AID 1346829). Also: top concentration of the series differs between compounds; nearly all actives have a fitted effect of over 45% in size. The procedure, abridged:
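Luminescence from CellTiter-Glo, read after a 30 min room-temperature incubation, gives cell viability of SBE-bla HEK 293T cells treated 5 hr with compounds at 37 C.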

Test [12] is described as follows: qHTS assay to identify small molecule agonists of the TGF-beta/Smad signaling pathway (AID 1346859; active = well fitted activation curve with a large enough effect in the signal ratio in the repeat runs, not every such curve was filed as active; the % refers to the signal ratio; also: series mostly up to about 77 µM). The procedure, abridged: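 Each well held 4,000 SBE-bla HEK 293T cells incubated overnight before compound addition; 5 hr later the cleavable FRET substrate went on for 2 hr at room temperature, and fluorescence was read at two emissions.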
The nature of test [13]: qHTS assay to identify small molecule antagonists of the estrogen receptor beta (ER-beta) signaling pathway - cell viability counter screen (AID 1259382). Also: series mostly up to about 92 µM; nearly all actives have a fitted effect of over 55% in size. Put shortly:
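Following a 6 hr plating period, HEK293T cells carrying a UAS-driven beta-lactamase reporter under ER-beta control received compounds and 1nM E2 (final). After 16 hr at 37C and 2 hr substrate loading, CellTiter-Glo luminescence indicated viability.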

Test [14] concerns the target Thyrotropin receptor (Homo sapiens) (UniProt P16473). Nature of the test: qHTS assay to identify small molecule antagonists of the thyroid stimulating hormone receptor (TSHR) signaling pathway (AID 1259385; calls by dose curve; also: nearly all actives have a fitted effect of over 20% in size). The procedure, abridged: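 TSHR-HEK293 cells were plated and held 18 h at 37C/5% CO2, then given compound plus Ro20-1724 and stimulated with TSH at 1.5 ng/mL final. After 30 min at room temperature, cAMP was detected with cAMP-d2/anti-cAMP-cryptate (1 h) by fluorescence.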

Test [15] addresses Progesterone receptor (Homo sapiens) (UniProt P06401). Kind of test: qHTS assay to identify small molecule antagonists of the progesterone receptor (PR) signaling pathway (AID 1346795; active = well fitted inhibition curve with a large enough effect in the signal ratio in the repeat runs, not every such curve was filed as active; the % refers to the signal ratio). Put shortly: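 In HEK293T cells bearing the PR-UAS-bla reporter, compound effects on promegestone-driven (1 nM) beta-lactamase expression are assessed after 16 hr using a fluorescent FRET substrate incubated 2 hr at room temperature.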

Test [16] addresses Thyrotropin-releasing hormone receptor (Homo sapiens) (UniProt P34981). Kind of test: qHTS assay to identify small molecule antagonists of the thyrotropin-releasing hormone receptor (TRHR) signaling pathway (AID 1346877; active = well fitted inhibition curve with a large enough effect in the repeat runs, not every such curve was filed as active; also: series mostly up to about 51 µM). Put shortly:
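Cells (TRHR-HEK293) are plated and kept 18 h at 37 °C/5% CO2. A calcium-sensitive dye is added for 2 h, compound follows for 5 min at room temperature, and TRH is then given at 1 nM final.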

The target is the same in test [17]. Kind of test: qHTS assay to identify small molecule agonists of the thyrotropin-releasing hormone receptor (TRHR) signaling pathway (AID 1346891; calls by dose curve; also: series mostly up to about 58 µM). Put shortly: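 Screening of agonists relied on calcium signalling in HEK293 cells expressing human TRHR: dye loading 2 h at 37 °C preceded compound addition and a 3-min fluorescence time course.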
For test [18], the target named is Estrogen receptor beta (Homo sapiens) (UniProt Q92731). Nature of the test: qHTS assay to identify small molecule agonists of the estrogen receptor beta (ER-beta) signaling pathway (AID 1259377; active = well fitted activation curve with a large enough effect in the signal ratio in the repeat runs, not every such curve was filed as active; the % refers to the signal ratio). The procedure, abridged:
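Read-out: beta-lactamase FRET fluorescence. Cell line: ER-beta-UAS-bla HEK293T in 2% charcoal-stripped FBS. Exposure: 16 hr at 37C. Substrate step: 2 h at room temperature.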

For test [19] the target is unchanged. Nature of the test: qHTS assay to identify small molecule antagonists of the estrogen receptor beta (ER-beta) signaling pathway (AID 1259378; active = well fitted inhibition curve with a large enough effect in the signal ratio in the repeat runs, not every such curve was filed as active; the % refers to the signal ratio). The procedure, abridged: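 ER-beta-UAS-bla HEK293T (GripTite) cells in 2% charcoal-stripped FBS medium were preincubated 6 hr at 37C, dosed with compound, then stimulated with 1 nM E2 (final) for 16 hr; beta-lactamase reporter read by B/G FRET fluorescence after 2 hr substrate loading.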

The target in test [20] is Androgen receptor (Homo sapiens) (UniProt P10275). Kind of test: qHTS assay to identify small molecule agonists of the androgen receptor (AR) signaling pathway in the presence of an antagonist (AID 1259381; calls by dose curve; also: nearly all actives have a fitted effect of over 15% in size). The procedure, abridged:
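Cells are MDA-kb2 (human breast carcinoma, MMTV-luc, AR/GR responsive). Nilutamide is present at 3.0uM final throughout; compounds are added at 15 concentrations and incubated 16hr at 37C before ONE-Glo luminescence detection.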

Thyrotropin receptor (Homo sapiens), sequence (P16473 whole entry, looked up): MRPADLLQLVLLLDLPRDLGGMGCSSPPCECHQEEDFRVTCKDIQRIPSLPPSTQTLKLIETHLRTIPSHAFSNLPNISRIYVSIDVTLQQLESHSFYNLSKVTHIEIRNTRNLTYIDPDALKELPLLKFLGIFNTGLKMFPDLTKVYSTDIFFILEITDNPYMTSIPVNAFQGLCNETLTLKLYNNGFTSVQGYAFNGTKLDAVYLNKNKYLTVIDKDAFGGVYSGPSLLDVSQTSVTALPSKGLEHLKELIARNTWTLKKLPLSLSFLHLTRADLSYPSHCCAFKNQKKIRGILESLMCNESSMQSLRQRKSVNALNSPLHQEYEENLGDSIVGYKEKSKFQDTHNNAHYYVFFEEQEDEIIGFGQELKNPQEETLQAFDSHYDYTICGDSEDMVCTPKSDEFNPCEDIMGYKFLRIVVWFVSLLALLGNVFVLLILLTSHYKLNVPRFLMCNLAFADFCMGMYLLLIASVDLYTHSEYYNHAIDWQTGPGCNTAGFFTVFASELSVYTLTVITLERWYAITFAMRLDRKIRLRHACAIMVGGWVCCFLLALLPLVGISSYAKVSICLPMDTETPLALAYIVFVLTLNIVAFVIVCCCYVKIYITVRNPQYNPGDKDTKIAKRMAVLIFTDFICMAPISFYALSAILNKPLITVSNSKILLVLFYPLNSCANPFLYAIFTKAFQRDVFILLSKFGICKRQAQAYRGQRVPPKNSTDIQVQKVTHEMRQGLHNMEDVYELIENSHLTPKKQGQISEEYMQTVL
Progesterone receptor (Homo sapiens), sequence (P06401 whole entry, looked up): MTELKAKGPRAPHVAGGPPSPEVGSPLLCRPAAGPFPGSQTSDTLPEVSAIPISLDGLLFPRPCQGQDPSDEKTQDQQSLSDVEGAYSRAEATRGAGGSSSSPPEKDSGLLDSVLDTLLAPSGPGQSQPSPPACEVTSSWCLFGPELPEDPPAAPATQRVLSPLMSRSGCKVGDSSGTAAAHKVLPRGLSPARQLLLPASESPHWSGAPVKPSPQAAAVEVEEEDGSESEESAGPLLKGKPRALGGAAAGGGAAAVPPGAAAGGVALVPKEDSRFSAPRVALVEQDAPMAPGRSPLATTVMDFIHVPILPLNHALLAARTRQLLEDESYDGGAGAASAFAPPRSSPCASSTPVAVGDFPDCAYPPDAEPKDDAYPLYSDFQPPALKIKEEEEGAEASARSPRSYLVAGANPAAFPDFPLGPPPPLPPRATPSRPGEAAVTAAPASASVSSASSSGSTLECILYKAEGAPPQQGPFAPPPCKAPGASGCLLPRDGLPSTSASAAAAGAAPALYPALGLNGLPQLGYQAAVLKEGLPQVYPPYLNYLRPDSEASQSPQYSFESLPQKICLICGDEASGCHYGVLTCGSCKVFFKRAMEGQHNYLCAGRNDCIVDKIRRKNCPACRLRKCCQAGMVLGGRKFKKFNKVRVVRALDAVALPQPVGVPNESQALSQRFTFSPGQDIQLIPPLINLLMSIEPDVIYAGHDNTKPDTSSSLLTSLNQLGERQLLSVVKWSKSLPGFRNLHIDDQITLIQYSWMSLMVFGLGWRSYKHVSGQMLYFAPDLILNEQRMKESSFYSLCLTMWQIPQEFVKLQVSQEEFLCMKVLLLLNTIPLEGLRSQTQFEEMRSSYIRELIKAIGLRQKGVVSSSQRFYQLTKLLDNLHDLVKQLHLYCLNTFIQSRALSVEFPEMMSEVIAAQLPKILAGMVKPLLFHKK
Estrogen receptor beta (Homo sapiens), sequence (Q92731 whole entry, looked up): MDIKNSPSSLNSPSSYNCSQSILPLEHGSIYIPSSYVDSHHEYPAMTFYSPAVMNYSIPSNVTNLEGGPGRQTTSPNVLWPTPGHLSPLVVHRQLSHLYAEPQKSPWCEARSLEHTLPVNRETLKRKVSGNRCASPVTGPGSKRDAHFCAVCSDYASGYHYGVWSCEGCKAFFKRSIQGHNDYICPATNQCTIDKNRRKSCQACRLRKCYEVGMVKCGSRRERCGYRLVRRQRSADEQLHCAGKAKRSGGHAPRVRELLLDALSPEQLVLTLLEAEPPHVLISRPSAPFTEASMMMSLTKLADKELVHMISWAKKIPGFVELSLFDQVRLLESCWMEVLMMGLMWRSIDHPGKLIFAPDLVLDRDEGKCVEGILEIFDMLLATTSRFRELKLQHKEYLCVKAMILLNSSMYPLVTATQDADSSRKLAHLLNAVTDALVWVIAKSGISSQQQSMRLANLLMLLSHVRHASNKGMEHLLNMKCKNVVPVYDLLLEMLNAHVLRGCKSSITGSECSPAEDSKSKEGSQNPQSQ
Thyrotropin-releasing hormone receptor (Homo sapiens), sequence (P34981 whole entry, looked up): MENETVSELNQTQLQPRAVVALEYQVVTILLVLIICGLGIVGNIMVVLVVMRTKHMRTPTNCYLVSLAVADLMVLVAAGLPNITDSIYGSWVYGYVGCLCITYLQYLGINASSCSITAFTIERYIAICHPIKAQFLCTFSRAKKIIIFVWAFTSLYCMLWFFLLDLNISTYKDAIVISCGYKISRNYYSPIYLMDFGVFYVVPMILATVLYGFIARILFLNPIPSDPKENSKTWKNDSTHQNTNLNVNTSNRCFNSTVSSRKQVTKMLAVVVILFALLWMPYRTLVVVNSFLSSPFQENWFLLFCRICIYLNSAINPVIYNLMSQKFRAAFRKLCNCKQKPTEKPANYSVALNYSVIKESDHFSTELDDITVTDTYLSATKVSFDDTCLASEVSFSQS
Androgen receptor (Homo sapiens), sequence (P10275 whole entry, looked up): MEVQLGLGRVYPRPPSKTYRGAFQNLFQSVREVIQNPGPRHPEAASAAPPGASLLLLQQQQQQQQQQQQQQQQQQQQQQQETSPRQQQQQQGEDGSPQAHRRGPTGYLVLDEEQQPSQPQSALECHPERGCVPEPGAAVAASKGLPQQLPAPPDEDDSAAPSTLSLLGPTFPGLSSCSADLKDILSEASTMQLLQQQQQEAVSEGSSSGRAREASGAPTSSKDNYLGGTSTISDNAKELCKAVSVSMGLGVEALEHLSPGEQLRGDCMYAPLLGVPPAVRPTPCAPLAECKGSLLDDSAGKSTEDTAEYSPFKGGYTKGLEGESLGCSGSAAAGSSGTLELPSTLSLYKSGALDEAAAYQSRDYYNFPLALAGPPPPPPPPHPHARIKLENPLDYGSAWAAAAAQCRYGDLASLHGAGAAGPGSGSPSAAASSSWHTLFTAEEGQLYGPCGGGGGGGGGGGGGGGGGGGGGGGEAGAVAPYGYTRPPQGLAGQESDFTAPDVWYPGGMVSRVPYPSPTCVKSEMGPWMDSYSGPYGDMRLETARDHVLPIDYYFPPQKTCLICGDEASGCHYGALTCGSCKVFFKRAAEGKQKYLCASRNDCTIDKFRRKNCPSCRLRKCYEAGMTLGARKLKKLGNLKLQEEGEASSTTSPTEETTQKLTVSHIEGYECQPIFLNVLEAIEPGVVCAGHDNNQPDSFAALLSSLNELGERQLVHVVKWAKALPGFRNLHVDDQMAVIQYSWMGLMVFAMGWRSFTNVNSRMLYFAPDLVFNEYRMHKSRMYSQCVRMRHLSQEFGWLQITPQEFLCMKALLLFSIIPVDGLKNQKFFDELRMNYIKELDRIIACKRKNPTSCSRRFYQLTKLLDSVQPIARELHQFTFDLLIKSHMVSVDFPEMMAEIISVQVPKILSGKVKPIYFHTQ

Take `CCCCCCCCCCCCOCCOS(=O)(=O)O`: the Potency result in test [1], in [2], in test [4], in [6], in test [7] and in test [8] was “inactive” each time. Also, the Potency in test [3] was 48.6 µM (active); in [9], 27.3 µM (active). Also, the call in [5], in test [10], in test [11] and in test [12] was inactive.

Turning to `O=C(O)[C@@H]1CSCN1`, the Potency entry in test [1], in test [2], in [3], in [14], in test [6] and in test [7] was “inactive” in each case. For the same compound, the Potency entry in test [15], in test [8] and in test [9] was “inactive” in each case. For the same compound, the result in test [13], in test [5], in test [10], in test [11] and in test [12] was inactive.

In the case of `CCN(O)CC`, the Potency in test [1] is 11.9 µM (active). Further, the Potency entry in [2], in test [3], in test [6], in [7], in [15] and in [8] was “inactive” in each case. In addition, the Potency result in test [9] was “inactive”. Moreover, the compound was called inactive in [13], in test [10], in test [11] and in test [12].

On to `CN(CCCN1c2ccccc2CCc2ccccc21)CC(=O)c1ccc(Cl)cc1`, for which the Potency in test [1] is 26.6 µM (active). In addition, the Potency result in [2], in [4], in test [14], in test [6], in test [8] and in [9] was “inactive” in each case. Further, in [17], the Potency result is “inactive”. Moreover, the outcome in test [5], in [10], in test [11], in test [12] and in test [16] was inactive.

In the case of `CN1C(=O)CC(c2ccccc2)C1=O` (stereo not drawn), the Potency result in test [1], in test [2], in [14], in test [6], in [7] and in [15] was “inactive” each time. Moreover, the Potency entry in test [8] and in test [9] was “inactive” throughout. Also, the compound was called inactive in test [5], in [10], in test [11] and in test [12].

Turning to `CCOc1ccc(NC(N)=O)cc1`, the compound was called inactive in [18], in [13], in test [5], in [10], in test [11] and in test [12]. Moreover, the compound was classed as inactive in test [16]. For the same compound, the Potency result in test [19], in test [2], in test [3], in [14], in test [6] and in [7] was “inactive” throughout. For the same compound, the Potency result in [15], in test [9] and in [17] was “inactive” throughout.

`O=Cc1ccc(O)c(O)c1O`: in test [1], the Potency is 26.6 µM (active). The Potency entry in test [3], in test [20], in test [14], in [7], in test [8] and in [9] was “inactive” in each case. In test [17], the Potency result is “inactive”. The compound was classed as inactive in test [5], in [10], in test [11], in test [12] and in test [16].

For the compound `Cc1ccc([N+](=O)[O-])cc1Cl`, the call in test [18], in test [5], in test [10], in test [11], in [12] and in test [16] was inactive. Also, the Potency entry in test [19], in test [2], in [3], in test [14], in test [6] and in test [15] was “inactive” each time. Moreover, the Potency result in test [8] and in [17] was “inactive” each time.

Turning to `O=C1CCCc2ccccc21`, the outcome in test [18], in [13], in test [5], in [10], in [11] and in [12] was inactive. The Potency result in test [19], in [2], in [4], in test [14], in test [6] and in [15] was “inactive” each time. The Potency result in test [8] and in test [9] was “inactive” each time.

As to `CC1=NN(c2cc(Cl)c(S(=O)(=O)O)cc2Cl)C(=O)C1N=Nc1ccc(S(=O)(=O)O)cc1` (stereo not drawn), the Potency entry in [1], in [3], in [14], in test [7], in test [8] and in test [9] was “inactive” each time. In addition, the Potency entry in [17] was “inactive”. For the same compound, the result in test [5], in test [10], in test [11], in test [12] and in test [16] was inactive. Besides, the Potency in [6] is 61.1 µM (active).
